The results in this text go back to ChEMBL document CHEMBL3988442, “University of Dundee, Small-Polar-MMV Screening Library” (2021).

The whole screen tested about 48,000 compounds, of which about 13,000 (27%) showed an effect of 50% or more. The list shows a part of the results.

The assay has as its system Wolbachia pipientis. The assay is described as follows: Anti-Wolbachia Cell-Based Screen. Conditions: 5 µM. On the set-up: scale not given: in the data most compounds retested in dose-response had high values. The format is functional.
In the case of `COc1cc2[nH]c(=O)c(CN3CCCC3C)cc2c(OC)c1OC` (stereo not drawn), the “Percent Effect” value is -17.42%. In the case of `Cn1c(C(F)(F)F)nn(CCNC(=O)NCc2ccccc2)c1=O` it was -13.86%; in that of `Cc1cnc(N2C[C@H]3CCCC(N(C)Cc4ccccn4)[C@H]3C2)nc1.O=C(O)C(F)(F)F` (stereo partly drawn), -11.38%. As to `O=C(c1ccc2c(c1)CCO2)N1CCN(c2ncccn2)CC1`, the “Percent Effect” value was 13.67%. `COCCN1CCCC(CN(C)c2nc3c(s2)c(C)nn3C)C1` (stereo not drawn): the “Percent Effect” value was -14.47%. In the case of `CC(C)NC(=O)C1CCC2(CCN(Cc3cnn(C)c3)CC2)C1.O=C(O)C(F)(F)F` (stereo not drawn), the “Percent Effect” value is given as -6.614%. As for `O=C1CCCN1CCCN1CCCC1Cn1cccn1` (stereo not drawn), the “Percent Effect” value is given as 2.247%. Take `Cc1cccc(N2CC[C@@H]3[C@@H](CO[C@H]3CNC(=O)c3ccco3)C2)n1`: the “Percent Effect” value is on record as -1.973%. The value for `O=C(Nc1ccccn1)c1nc(N2CCCC2)ncc1Cl` was -4.003%.

Turning to `O=C(Cc1cccs1)N1C[C@@H]2CN(Cc3ccoc3)CCO[C@@H]2C1.O=C(O)C(F)(F)F`, the “Percent Effect” value is -6.419%.

Turning to `CC(=O)N1CCC2(CC1)CN(CC1CC1)c1ccc(F)cc12`, the “Percent Effect” value amounted to 110.5%.

Regarding `CCn1cnnc1C1CCN(C(=O)c2ccnc(N(C)C)c2)CC1`, the “Percent Effect” value worked out at 117.4%.

`Cc1nc(C2CCN(C(=O)COC(C)C)CC2)cc(N2CCOCC2)n1`: the “Percent Effect” value was 30.46%.

Take `Cn1c2ncccc2c(=O)n1CC(=O)NCCc1c(F)cccc1F`: the “Percent Effect” value was 97.5%. In the case of `O=c1[nH]c(-c2ccccn2)nc2c1CCN(Cc1cccc(O)c1)C2`, the “Percent Effect” value turned out to be 110.8%.

With `COc1cc(C)ccc1OCc1nc(C(=O)N2CCCC2)co1`, the “Percent Effect” value is on record as 0.1288%. On to `COc1cccc(COCC(O)CN2CC(n3cccn3)C2)c1` (stereo not drawn), for which the “Percent Effect” value is -10.3%. On to `Cc1ccc(C2(O)CCN(C(=O)Cn3cc(C)c(=O)[nH]c3=O)CC2)nc1`, for which the “Percent Effect” value is given as 116.3%. With `Cc1nccn1-c1cc(CNC(=O)C2CCC(=O)NC2)ccn1` (stereo not drawn), the “Percent Effect” value turned out to be -12.56%. In the case of `Cc1cc(C[C@@H]2CCC[C@H]2NCc2ccc(C(F)(F)F)cc2)on1.O=C(O)CC(O)(CC(=O)O)C(=O)O` it was 113.9%. In the case of `Cn1c(Cl)cnc1CN1CCCC1c1ccc2c(c1)OCCO2` (stereo not drawn), the “Percent Effect” value amounted to -20.61%. Turning to `O=C(Cc1ccc(-c2ccccc2)cc1)N1CCOCC(O)C1` (stereo not drawn), the “Percent Effect” value is listed as -43.76%. Consider `CC(C)OCCN1CCc2cncnc2C1`, for which the “Percent Effect” value is listed as -3.318%. In the case of `COc1ccc(N2CCC(N(C)C(=O)Nc3ccncc3)CC2)cc1` it was 86.34%. In the case of `Cc1c[nH]c(CN2CCCCC2CCc2cccc(O)c2)c(C)c1=O` (stereo not drawn) it was 11.94%; in that of `Cc1cccc(C(=O)N2CCCCC2c2ccc(CN(C)C)cc2)c1` (stereo not drawn), 14.25%; in that of `Fc1ccc(CN2CCC(F)(F)C3(CCN(c4cnccn4)C3)C2)cc1.O=C(O)C(F)(F)F.O=C(O)C(F)(F)F` (stereo not drawn), 95.57%. Turning to `CN1CCN(C(=O)c2nc3c(o2)CN(C(=O)c2cccnc2)C3)CC1.O=C(O)C(F)(F)F.O=C(O)C(F)(F)F`, the “Percent Effect” value was 7.797%. As for `Cc1csc([C@@H]2C[C@@H]3CCN(C(=O)c4cccn4C)C[C@H]3O2)n1`, the “Percent Effect” value is on record as -10.26%. `COc1ncccc1C(=O)N1CCCC1c1nc(-c2ccccc2)n[nH]1` (stereo not drawn): the “Percent Effect” value is on record as 0.4619%. In the case of `CCC(CNC(=O)Cn1ccnc1)Oc1cccc(F)c1` (stereo not drawn), the “Percent Effect” value is reported as 0.7752%. For the compound `CCC[C@@H](NC(N)=O)C(=O)N1Cc2ccccc2-c2ccccc2C1`, the “Percent Effect” value is reported as -11.77%. For the compound `Cc1occc1C(=O)N1CC[C@H]2C[C@@H](c3nnc(C4CC4)o3)O[C@@H]2C1`, the “Percent Effect” value worked out at 109%. The value for `Cc1nc(N(C)C)nc2c1COCC21CCN(C(=O)NCC(C)C)C1` (stereo not drawn) was 114.7%. Consider `CCn1cnnc1CNC(=O)N1CCN(c2nc(C)c(C)s2)CC1`, for which the “Percent Effect” value was 1.256%. Consider `Cc1noc(C)c1CCNc1nccc(CCC(F)(F)F)n1`, for which the “Percent Effect” value came to 1.118%. Take `CCc1csc(C2CCCN(C(=O)c3ccc(OC)nc3)C2)n1` (stereo not drawn): the “Percent Effect” value was 6.728%.

On to `CC(C)NC(=O)N1CCC2(CC1)Cc1ccccc1CNC2=O`, for which the “Percent Effect” value is 106.4%. Take `O=c1[nH]c2cc(S(=O)(=O)N3CCC(c4ccsc4)CC3)ccc2o1`: the “Percent Effect” value is reported as 12.73%. As for `Cc1ccc(C(N)=O)cc1NCCOc1cccc(C#N)c1`, the “Percent Effect” value is reported as -8.652%. Turning to `Cc1nn(C)c(C)c1OCC(=O)N1CCCC1`, the “Percent Effect” value came to -17.38%. As to `COc1ccc(C2=CCN(C(=O)C3CCC3)CC2)cc1`, the “Percent Effect” value turned out to be 121.8%. `CCCc1noc(CN2CCN(CCC(C)C)CC2)n1`: the “Percent Effect” value is 7.482%. In the case of `CC(C)N(C)S(=O)(=O)N(C)Cc1ccc2c(c1)OCO2`, the “Percent Effect” value was -1.448%. For the compound `O=C1CCC2(CCCO2)CCN1Cc1noc(C2CCCC2)n1` (stereo not drawn), the “Percent Effect” value is 15.53%.

`Cc1nc(CNC(=O)N(Cc2ccccc2)CC(C)(C)O)oc1C`: the “Percent Effect” value is recorded as -21.53%. As to `O=C(N[C@@H]1CC[C@@H](n2ccnc2)[C@@H]1O)c1cc2c(s1)CCC2`, the “Percent Effect” value is reported as 100.6%. The value for `Cc1nccn1CC1CCCN(Cc2ccc(-c3cccnc3)cc2)C1` (stereo not drawn) was 30.54%; that for `Cn1c(CCNC(=O)C2CCCN(C3CCOCC3)C2)n[nH]c1=O` (stereo not drawn) was -0.6939%; that for `Cc1cc(C)n(CC2CCCN2C(=O)c2cccc3[nH]ncc23)n1` (stereo not drawn) was -3.123%. Take `CN1CCCN(CCCNC2CCc3cc4c(cc32)OCCO4)CC1` (stereo not drawn): the “Percent Effect” value is -2.164%. As to `CCOc1ccc2[nH]c(=O)c(CN(C)CCc3cn[nH]c3)cc2c1`, the “Percent Effect” value turned out to be -1.744%.

Turning to `CCCS(=O)(=O)N1CCC2(CCC(=O)N(Cc3ccccc3)C2)CC1`, the “Percent Effect” value is on record as -5.429%.

`Cc1noc(C)c1CNc1c(N2CCCC2)cccc1N1CCCC1`: the “Percent Effect” value stood at 3.451%. The value for `O=C(NCc1ccccn1)Nc1cc(C(F)(F)F)c[nH]c1=O` was 4.379%; that for `O=C(O)C(F)(F)F.O=C(c1cnoc1)N1CCC[C@]2(C[C@@H](OCc3ccccn3)CO2)C1` was 20.74%. Consider `CN(c1cccnn1)C1CCN(C(=O)c2ccc3c(c2)COC3)CC1`, for which the “Percent Effect” value is -3.847%. For `CC(c1nc(C2CC2)no1)N1CCN(Cc2cccnc2)CC1` (stereo not drawn), the “Percent Effect” value is on record as 9.745%.

Turning to `CN1CCN(CC2CC2)C(=O)c2cnc(N3CCOCC3)nc21`, the “Percent Effect” value is listed as 128%.

For the compound `COc1ccc(CN2CC[C@H]3[C@H]2CC(=O)N3Cc2cccc(C)n2)cc1.O=C(O)C(F)(F)F.O=C(O)C(F)(F)F`, the “Percent Effect” value is recorded as 96.36%. The value for `CCOc1ccc(Br)cc1-c1cc(N)[nH]n1.Cl` was 161.1%; that for `Cc1nc(N2CCN(C(=O)c3ccsc3)CC2)c2cnn(C)c2n1` was 2.047%; that for `CCCc1cc(C(=O)N2Cc3ccccc3C2)[nH]n1` was 5.853%. The value for `CCCN1CCC(N2CCN(c3cccc(C)n3)CC2)CC1` was 3.962%; that for `Cc1nc(COC[C@@]23CCC[C@@H]2CN(CC2CCOCC2)C3)cs1.O=C(O)C(F)(F)F` was 1.66%. As for `CN(C)CCNc1cc(-c2ccc[nH]c2=O)c2cc[nH]c2n1`, the “Percent Effect” value is 6.813%. On to `CC(=O)N1CC2(CCN(Cc3ccc(Cl)cc3)CC2)Cc2ccccc21`, for which the “Percent Effect” value was 118.6%. `COc1ccc(-c2noc(Cn3cc(C)cn3)n2)c(OC)c1OC`: the “Percent Effect” value is recorded as -1.893%.
